Screening data from PubChem BioAssay.
Only some compounds are listed: those with a hit (about 17% of all), similar ones and a draw of the others.
DT40 TDP1 no CPT: qHTS for Inhibitors of human tyrosyl-DNA phosphodiesterase 1 (TDP1): qHTS in cells in absence of CPT; DT40 Tdp1-/- hTDP1 cells, no CPT, ATP luminescence, 48 h; 420,000 tested, 15% active; AID 686978, 2013; Potency, µM (series often up to 46.2 µM), without a hit: at the highest dose activity change, negative = growth inhibition, usual class: inhibitors; note: % is set by controls: 0 for no effect and ±100 for the full control effect; nearly all actives have a fitted effect of over 55% in size
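Growth of hTDP1-complemented DT40 Tdp1-knockout cells is measured by ATP luminescence after at least 48 hr compound exposure at 37 °C, with DMSO substituting for the 20 nM CPT used in the parallel screen.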
TDP1 inh: TDP1 (human) enzyme inhibition | recombinant TDP1, AlphaScreen DNA substrate cleavage | Potency, µM (titrated, usually from 130 µM), without a hit: at the top dose activity change, negative = inhibition, hits mostly inhibitors | 350,000 tested, 0.28% active | AID 485290; note: % is set by controls: 0 for no effect and ±100 for the full control effect; nearly all actives have a fitted effect of over 40% in size
Target sequence (Q9NUW8 whole entry, looked up): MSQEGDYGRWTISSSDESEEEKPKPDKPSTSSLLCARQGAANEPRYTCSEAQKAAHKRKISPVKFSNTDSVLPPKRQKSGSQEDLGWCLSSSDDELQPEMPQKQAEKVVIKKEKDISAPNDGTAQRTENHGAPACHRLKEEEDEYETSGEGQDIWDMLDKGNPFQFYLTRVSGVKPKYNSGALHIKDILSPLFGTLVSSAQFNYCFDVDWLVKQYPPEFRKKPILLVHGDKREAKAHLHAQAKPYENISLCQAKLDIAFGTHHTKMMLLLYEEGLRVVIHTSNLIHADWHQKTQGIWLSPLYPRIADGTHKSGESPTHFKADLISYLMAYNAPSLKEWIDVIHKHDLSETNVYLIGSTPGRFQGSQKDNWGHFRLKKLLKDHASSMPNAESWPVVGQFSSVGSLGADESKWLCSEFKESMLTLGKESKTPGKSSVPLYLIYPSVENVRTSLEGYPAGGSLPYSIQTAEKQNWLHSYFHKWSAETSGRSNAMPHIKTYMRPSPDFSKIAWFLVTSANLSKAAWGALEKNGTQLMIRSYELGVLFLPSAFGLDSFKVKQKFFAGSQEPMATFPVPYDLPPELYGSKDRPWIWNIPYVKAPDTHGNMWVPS
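Compounds were preincubated with Tdp1 (1 nM final) for 15 min at room temperature before substrate (15 nM final) started a 5 min reaction; beads (10 ug/ml final) were then added for 10 min before AlphaScreen detection.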
ClpP mod: qHTS Assay for Activators of ClpP; Potency, µM (series often up to 57.5 µM), for inactives: at the highest dose activity change, negative = active; purified B. subtilis ClpP, FRET peptide cleavage, 20 min; 340,000 tested, 1.9% active; ATP-dependent Clp protease proteolytic subunit (Bacillus subtilis (strain 168)), P80244; active = well fitted falling curve with a large enough effect; inconclusive = small, poorly fitted or top-dose-only effect; inactive = no such curve, though single readings can be large or run the other way; note: the source files actives as falling curves though it sought activators and does not explain the sign; nearly all actives have a fitted effect of over 65% in size
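Purified B. subtilis ClpP, 10 microg/mL final in Tris/HCl pH8 with KCl, BSA, glycerol and Tween-20, cleaved an Abz/nitrotyrosine-quenched decapeptide. Fluorescence (ex 320, em 430) was read at 0 and 20 min at room temperature. Delta was normalized to 5.8 microM ADEP and DMSO/no-enzyme controls.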
TDP1 cell CPT: DT40-hTDP1 cell growth loss with CPT; AID 686979; 420,000 tested, 12% active; chicken DT40 Tdp1-/-;hTDP1 cells + 20 nM CPT, ATP luminescence, 48 h; Potency, µM (series often up to 46.2 µM), for the others: top-dose activity change, negative = growth inhibition, usual class: inhibitors; note: % is set by controls: 0 for no effect and ±100 for the full control effect; nearly all actives have a fitted effect of over 55% in size
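Chicken DT40 Tdp1-/- cells complemented with human TDP1, 400 cells/well, exposed to compounds plus 20 nM camptothecin for at least 48 h at 37 C; viability read as ATP content by CellTiter-Glo luminescence.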
Active calls of the source: *; [ ] = remark or other dose. Unless noted, calls come from the whole dose curve; as a rule, active = well fitted curve in the direction sought with a large enough effect; inconclusive = small, poorly fitted or top-dose-only effect, or another doubt; inactive = no such curve, though single readings can be large; an effect the other way counts as inactive or inconclusive. Potency is the fitted concentration of half-maximal effect.

How did C=CC[C@H](CC(=O)N(CCO)Cc1ccccc1)C(=O)N[C@@H](C)COC(=O)[C@H](CC=C)CC(=O)OC(C)(C)C do in these assays?
DT40 TDP1 no CPT: inconclusive; TDP1 inh: 0%; ClpP mod: 2%; TDP1 cell CPT: inconclusive

What do the screens show for `CC1=N/C(=C\c2ccc([N+](=O)[O-])cc2)C(=O)N1c1ccc(F)cc1F`?
DT40 TDP1 no CPT: 18µM*; TDP1 cell CPT: inconclusive

Results for COc1ccc(CCNC(=O)Cc2c(C)c3cc4c(C)coc4c(C)c3oc2=O)cc1 ?
DT40 TDP1 no CPT: inconclusive; TDP1 inh: 0%; ClpP mod: -8%; TDP1 cell CPT: -11%

How did O=C(C[n+]1cc(-c2ccc(Cl)c(Cl)c2)n2c1CCC2)N1c2ccccc2Sc2ccccc21 do in these assays?
DT40 TDP1 no CPT: 23µM*; TDP1 inh: 0%; ClpP mod: 1%; TDP1 cell CPT: 16µM*

How did CCCCNc1c(-c2ccc(Sc3ccc(OC)cc3)cc2)nc2cc(C)ccn12 do in these assays?
DT40 TDP1 no CPT: -86%; TDP1 inh: 5%; ClpP mod: 4%; TDP1 cell CPT: inconclusive

How did CCN(Cc1cccc(F)c1)C(=O)c1ccc2ccccc2n1 do in these assays?
DT40 TDP1 no CPT: inconclusive; TDP1 cell CPT: -29%

Results for CCc1sc(C(=O)NCCCn2ccnc2)cc1Br ?
DT40 TDP1 no CPT: 10%; ClpP mod: 0%; TDP1 cell CPT: -2%

How did COc1ccc(CCN2C(=O)N(c3ccc(C)cc3)C(=O)C2CC(=O)Nc2ccc(F)cc2)cc1 (stereo not drawn) do in these assays?
DT40 TDP1 no CPT: 21µM*; TDP1 inh: 4%; ClpP mod: -2%; TDP1 cell CPT: inconclusive

What do the screens show for `O=C(Nc1nnc(C2CC2)o1)c1ccc(S(=O)(=O)N2CCCc3ccccc32)cc1`?
DT40 TDP1 no CPT: inconclusive; TDP1 inh: 10%; ClpP mod: 0%; TDP1 cell CPT: 4.6µM*

What do the screens show for `CCOC(=O)c1c(C)[nH]c(CCC(=O)Nc2cc(C)cc(C)c2)c1C`?
DT40 TDP1 no CPT: 23µM*; TDP1 inh: 5%; ClpP mod: -2%; TDP1 cell CPT: inconclusive

Results for CC(O)(c1ccc(F)c(F)c1)c1nc(-c2cnc3ccccc3c2)cs1 (stereo not drawn) ?
DT40 TDP1 no CPT: 15µM*; ClpP mod: -19%; TDP1 cell CPT: 16µM*

What do the screens show for `Cc1ccc(OCC(=O)N(Cc2ccc(N(C)C)cc2)CC2CCCO2)cc1C` (stereo not drawn)?
DT40 TDP1 no CPT: 15µM*; TDP1 inh: 9%; ClpP mod: -1%; TDP1 cell CPT: 15µM*

What do the screens show for `Cc1ccc(CNc2nnc(C)c3nnn(Cc4ccc(F)cc4)c23)cc1`?
DT40 TDP1 no CPT: 2%; TDP1 inh: 5%; ClpP mod: -1%; TDP1 cell CPT: inconclusive

Results for CSc1nnc(-c2sc3cc(Cl)ccc3c2Cl)n1C ?
DT40 TDP1 no CPT: 26µM*; TDP1 inh: 0%; ClpP mod: -9%; TDP1 cell CPT: inconclusive

How did CCOc1ccc(C(=O)Nc2sc3c(c2C(=O)OC)CC(C)(C)NC3(C)C)cc1 do in these assays?
DT40 TDP1 no CPT: 16µM*; ClpP mod: -16%; TDP1 cell CPT: inconclusive

What do the screens show for `CC(C)(C)c1cc(NC(=O)c2cccs2)no1`?
DT40 TDP1 no CPT: 0%; ClpP mod: 2%; TDP1 cell CPT: inconclusive

What do the screens show for `Cc1cccc(N2CCN(C(=O)c3c(C)oc4ncnc(N5CCCCC5)c34)CC2)c1C`?
DT40 TDP1 no CPT: 8.2µM*; TDP1 inh: 5%; ClpP mod: 1%; TDP1 cell CPT: 16µM*

What do the screens show for `C[C@@H]1CC[C@H]2C(=O)O[C@H](CN=[N+]=[N-])CN2[C@@H]1c1ccc(Br)cc1`?
TDP1 inh: 3%[21 µM]

What do the screens show for `CC1=C(c2ccc(C(C)C)cc2)S(=O)(=O)NC1=NCCCN1CCN(c2ccccc2F)CC1`?
DT40 TDP1 no CPT: inconclusive; TDP1 inh: 6%; ClpP mod: 0%; TDP1 cell CPT: inconclusive

Results for COc1ccc(-c2noc(CCC(=O)Nc3ccc(C)c(C)c3)n2)cc1 ?
DT40 TDP1 no CPT: -25%; TDP1 inh: -1%; ClpP mod: 0%; TDP1 cell CPT: -27%

How did Cc1cccc(NC(=O)CSc2ccc(-c3sc(-c4ccccc4)nc3C)nn2)c1C do in these assays?
DT40 TDP1 no CPT: inconclusive; TDP1 inh: 10%; ClpP mod: -16%; TDP1 cell CPT: inconclusive

What do the screens show for `COc1ccc(-c2c(C#N)c(SCC(=O)Nc3ccccc3)nc3c2CCCC3)cc1`?
DT40 TDP1 no CPT: inconclusive; ClpP mod: -14%; TDP1 cell CPT: 26µM*

What do the screens show for `O=C1c2ccccc2C2N1CCCN2C(=O)c1sc2ccccc2c1Cl` (stereo not drawn)?
DT40 TDP1 no CPT: 16µM*; ClpP mod: -2%; TDP1 cell CPT: 18µM*

How did COc1ccccc1C(=O)Nc1ccc2c(c1)nc(CCNC(=O)c1ccco1)n2C do in these assays?
DT40 TDP1 no CPT: 0.92µM*; TDP1 inh: 4%[0.0935 µM]; ClpP mod: -2%; TDP1 cell CPT: 1.3µM*

What do the screens show for `CN(C(=O)c1cccc(NC(=O)Cc2cccc(NC(=O)C3CCN(C(=O)c4ccccc4)CC3)c2)c1)C1CC1`?
DT40 TDP1 no CPT: -27%; ClpP mod: 4%; TDP1 cell CPT: -20%

How did O=C(Nc1ccc(S(=O)(=O)NCc2ccccc2)cc1)C1CCCCC1 do in these assays?
DT40 TDP1 no CPT: inconclusive; TDP1 inh: 2%; ClpP mod: 25µM*; TDP1 cell CPT: inconclusive

Results for O=C(C[n+]1cc(-c2ccc(Cl)cc2)n2c1CCC2)N1c2ccccc2Sc2ccccc21 ?
DT40 TDP1 no CPT: 13µM*; TDP1 inh: -1%; ClpP mod: 3%; TDP1 cell CPT: 9.2µM*

What do the screens show for `CCCN(CCC)S(=O)(=O)c1cc2c3c(c1)CCN3C(=O)CC2`?
DT40 TDP1 no CPT: 0%; TDP1 inh: 1%; ClpP mod: 7%; TDP1 cell CPT: -15%

How did O=C(c1ccc2c(Cl)c3c(nc2c1)CCCC3)N1CCN(c2cccc(C(F)(F)F)c2)CC1 do in these assays?
DT40 TDP1 no CPT: -12%; TDP1 inh: 0%; ClpP mod: -4%; TDP1 cell CPT: -9%

Results for O=C(CNS(=O)(=O)c1ccc(F)cc1)N1CCCC1 ?
DT40 TDP1 no CPT: -2%; TDP1 cell CPT: 21%

Results for CCOC(=O)c1cnc2ccc(OC)cc2c1Nc1ccc(OCc2ccccc2Cl)cc1 ?
DT40 TDP1 no CPT: 7.3µM*; TDP1 inh: -2%[12.3 µM]; ClpP mod: 0%; TDP1 cell CPT: 12µM*

Results for CC(C)c1ccc(/C=C/C(=O)Nn2cnnc2)cc1 ?
DT40 TDP1 no CPT: 1%; ClpP mod: -3%; TDP1 cell CPT: 2%

What do the screens show for `CCC(C(=O)N1CCN(c2ccccc2F)CC1)n1nc(C)c2sc3ccccc3c2c1=O` (stereo not drawn)?
DT40 TDP1 no CPT: inconclusive; TDP1 inh: 9%; ClpP mod: -3%; TDP1 cell CPT: inconclusive
